# In PubChem BioAssay:
# “And” between values parts separate entries of the source, which are not always exact repeats. Identical values can stand only once. The source made the active and inactive calls.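 Rule for the calls, unless noted: active = compounds whose cell count with miR-34 switched on is under 0.7 times the count with it off; inactive = the rest.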
# Experiments:
# [1] = Wnt pathway potentiators raising nuclear beta-catenin – imaging, WNT3A-conditioned medium, mouse C2C12, NPC library, primary screen (AID 1117326; in the data active = nuclear beta-catenin stimulation mostly above about 4.2%, no sharp cut-off; inactive = mostly below about 10%); details: stronger effect = higher value
# [2] = stimulators of insulin release from INS-1E, primary screen, cell-based, 5 mM glucose, NPC library (AID 1117329;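 active = compound raises insulin release from rat beta cells at 5 mM glucose, no numeric limit stated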); details: rat INS-1E insulin secretion, at 10 µM, stronger effect = higher value
# [3] = growth inhibition of GSK3B-pretreated HCT116 cells – cell-based, CellTiter-Glo, 0.2 to 20 µM (AID 1117336;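 active = compounds lowering colon cancer cell viability after pretreatment blocking the GSK3B kinase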); details: HCT116 viability after GSK3B inhibitor, at 20 µM, stronger effect = higher value
# [4] = inhibition of endothelial tube formation, primary screen, imaging, VEGF stimulated, CD31 staining, tube area, NPC library (AID 1117340;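 active = compound that reduces growth-factor-driven endothelial tube area in a mixed cell culture, no cutoff stated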); details: VEGF-stimulated ADSC/ECFC co-culture, at 10 µM, stronger effect = higher value
# [5] = GLP1 release stimulators, primary, NCI-H716, NPC library (AID 1117341;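 active = compound raises GLP1 secretion from the human gut endocrine cells, with no numeric limit stated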); details: NCI-H716 cells, at 10 µM, stronger effect = higher value
# [6] = HCT116 colon cancer cell growth inhibition, primary screen, CellTiter-Glo luminescence, NPC library (AID 1117342;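 active = compounds that lower survival of HCT116 colon cancer cells in the luminescence readout, no numeric limit stated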); details: at 20 µM (top of the series)
# [7] = reduced SW480 viability measured with CellTiter-Glo, NPC library, primary (AID 1117343;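 active = compounds that lower viability of the colon cancer cells in the luminescence readout, with no numeric limit stated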); details: CellTiter-Glo luminescence; at 20 µM (top of the series)
# [8] = NPC library primary testing for decreased DLD-1 cell viability via CellTiter-Glo (AID 1117346;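 active = compounds that lower survival of DLD-1 colon cancer cells in the luminescence readout, no cutoff given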); details: DLD-1 viability, CellTiter-Glo luminescence; at 20 µM (top of the series)
# [9] = target: 6-phosphogluconate dehydrogenase, decarboxylating (Homo sapiens) (UniProt P52209); test: inhibition of human phosphogluconate dehydrogenase – biochemical, recombinant enzyme, NADPH absorbance, primary screen (AID 1159550;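 active = at least 20% inhibition of 6-phosphogluconate dehydrogenase activity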); details: recombinant 6PGD, NADPH absorbance 341 nm; at 10 µM; stronger effect = higher value
# [10] = EMT-state selective cytotoxicity in co-culture – imaging, PC-3E GFP, TEM4-18 mCherry, primary screen (AID 1345086;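 active = compounds killing one labelled cell type while sparing the other, by normalised counts and ratio limits, not self-fluorescent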;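 for all read-outs here: cells exposed to compound for 72 h before imaging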;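 for red/green cell ratio (normalised): normalised mesenchymal count divided by normalised epithelial count so high means epithelial killing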); details: PC-3E GFP / TEM4-18 mCherry co-culture, imaging cell counts, at 1 µM; for red/green cell ratio (normalised): actives lie on both sides
# [11] = tested on: Aerobactin synthetase IucA (Klebsiella pneumoniae hvKP1); test: IucA enzyme inhibition, primary screen, biochemical, Spectrum library (AID 1346200; call rule not given here;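 note: 100% = wells without compound and 0% = wells lacking enzyme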); details: malachite green pyrophosphate, A620, at 8 µM, stronger effect = lower value
# [12] = viability loss with induced miR-34 in A549 – imaging, A549 dox-inducible miR-34, nuclei and caspase counts, primary screen (AID 1347080); details: A549 miR-34 inducible, Hoechst nuclei count, 48 h
# [13] = MELAS cybrid and Rieske KO viability enhancers – cell-based, MELAS cybrids, Rieske KO mouse fibroblasts, CellTiter-Glo, primary screen (AID 1508586;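 active = mean z-score across replicates of 1.96 or higher in either the MELAS or the Rieske mutant cell line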;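 note: z relative to plate mean and SD of compound and empty wells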); details: low glucose
# [14] = target: NAD(+) hydrolase SARM1 (Homo sapiens) (UniProt Q6SZW1); test: blocking NAD cleavage by SARM1 SAM-TIR – cell lysate, NAD-Glo luminescence (AID 1508614;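 active = compound whose remaining NAD level is above about 45 nM, limit read from the data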;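 note: higher remaining NAD means stronger inhibition of SARM1 NADase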); details: SAM-TIR HEK293T lysate NADase, at 1 µM, stronger effect = higher value
# [15] = target: Mitogen-activated protein kinase 7 (Homo sapiens) (UniProt Q13164); test: Gal4-ERK5 driven luciferase induction – cell-based, HTS, primary screen (AID 1508626;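 active = luciferase signal above three times the same-plate solvent-only control wells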;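 note: luciferase driven by Gal4-ERK5 fusion binding five Gal4 sites before minimal TATA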); details: HeLa Gal4-ERK5 transactivation, 18 h, at 5 µM, stronger effect = higher value
# [16] = galactose survival enhancers in mitochondrial complex I cybrids – cell-based, galactose medium, ATP luminescence, primary screen (AID 1645843;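 active = z-score of at least 1.8 in each of two replicates, scored against plate mean and spread of sample wells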;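 note: positive z means more ATP and so rescue of galactose-driven cybrid death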); details: complex I mutant cybrid cells, 72 h, stronger effect = higher value
# [17] = yeast 75Q aggregation reduction – 75Q-TubU reporter (AID 1593); details: Yeast 75Q polyglutamine aggregation reporter
# [18] = blockers of cytochrome c efflux from mitochondria – biochemical, purified mitochondria (AID 1603); details: stronger effect = lower value;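 note: mouse liver mitochondria challenged with calcium chloride; signal normalized to the plate average as 100%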
# [19] = polyglutamine aggregate formation blockers (AID 1604); details: polyglutamine-induced protein aggregation inhibition assay; stronger effect = higher value; tested at 2.5 µM
# [20] = P. berghei load reduction in hepatocytes – cell-based, HepG2, luciferase luminescence, HepG2 viability, primary screen (AID 624349; in the data active = parasite load remaining mostly below about 12%, no sharp cut-off; inactive = mostly above about 10%;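 note: 100% = mean of DMSO negative control wells on the same plate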); details: P. berghei liver stage in HepG2, luciferase luminescence, concentration not given here; parasite load remaining: stronger effect = lower value; viability: measured here: HepG2 viability without parasites
# [21] = measured here: epithelial PC-3E GFP cell survival
# [22] = measured here: mesenchymal TEM4-18 mCherry cell survival
# [23] = measured here: relative caspase fold change +Dox/-Dox
# [24] = measured here: total cells with miR-34 induction, stronger effect = lower value
# [25] = measured here: total cells without miR-34 induction
# [26] = MELAS cybrid survival, CellTiter-Glo 48 h, stronger effect = higher value
# [27] = Rieske KO mouse fibroblast survival, CellTiter-Glo 72 h
# Sequence of Mitogen-activated protein kinase 7 (Homo sapiens) (Q13164 whole entry, looked up, the tested form may be a part): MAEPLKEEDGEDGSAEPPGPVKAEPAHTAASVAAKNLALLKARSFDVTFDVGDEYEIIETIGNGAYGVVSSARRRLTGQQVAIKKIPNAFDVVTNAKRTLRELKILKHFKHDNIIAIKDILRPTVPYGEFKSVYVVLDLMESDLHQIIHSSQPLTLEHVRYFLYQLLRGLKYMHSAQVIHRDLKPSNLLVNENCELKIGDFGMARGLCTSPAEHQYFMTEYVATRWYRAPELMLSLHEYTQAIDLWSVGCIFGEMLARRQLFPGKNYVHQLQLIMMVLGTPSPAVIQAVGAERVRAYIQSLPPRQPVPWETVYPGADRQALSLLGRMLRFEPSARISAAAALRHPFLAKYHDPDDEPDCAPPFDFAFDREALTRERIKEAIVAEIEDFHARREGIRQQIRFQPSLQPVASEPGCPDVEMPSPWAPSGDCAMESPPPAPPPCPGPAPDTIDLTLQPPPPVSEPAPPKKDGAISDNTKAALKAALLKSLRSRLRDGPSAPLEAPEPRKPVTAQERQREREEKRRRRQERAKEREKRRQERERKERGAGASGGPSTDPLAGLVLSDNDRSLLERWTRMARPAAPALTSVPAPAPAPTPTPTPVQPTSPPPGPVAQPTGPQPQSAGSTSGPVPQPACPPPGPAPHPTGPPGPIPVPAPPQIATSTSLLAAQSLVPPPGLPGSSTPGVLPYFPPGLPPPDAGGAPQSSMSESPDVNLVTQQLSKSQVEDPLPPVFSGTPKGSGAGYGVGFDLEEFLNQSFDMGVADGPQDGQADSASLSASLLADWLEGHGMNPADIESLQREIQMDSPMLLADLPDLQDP
# Sequence of NAD(+) hydrolase SARM1 (Homo sapiens) (Q6SZW1 whole entry, looked up, the tested form may be a part): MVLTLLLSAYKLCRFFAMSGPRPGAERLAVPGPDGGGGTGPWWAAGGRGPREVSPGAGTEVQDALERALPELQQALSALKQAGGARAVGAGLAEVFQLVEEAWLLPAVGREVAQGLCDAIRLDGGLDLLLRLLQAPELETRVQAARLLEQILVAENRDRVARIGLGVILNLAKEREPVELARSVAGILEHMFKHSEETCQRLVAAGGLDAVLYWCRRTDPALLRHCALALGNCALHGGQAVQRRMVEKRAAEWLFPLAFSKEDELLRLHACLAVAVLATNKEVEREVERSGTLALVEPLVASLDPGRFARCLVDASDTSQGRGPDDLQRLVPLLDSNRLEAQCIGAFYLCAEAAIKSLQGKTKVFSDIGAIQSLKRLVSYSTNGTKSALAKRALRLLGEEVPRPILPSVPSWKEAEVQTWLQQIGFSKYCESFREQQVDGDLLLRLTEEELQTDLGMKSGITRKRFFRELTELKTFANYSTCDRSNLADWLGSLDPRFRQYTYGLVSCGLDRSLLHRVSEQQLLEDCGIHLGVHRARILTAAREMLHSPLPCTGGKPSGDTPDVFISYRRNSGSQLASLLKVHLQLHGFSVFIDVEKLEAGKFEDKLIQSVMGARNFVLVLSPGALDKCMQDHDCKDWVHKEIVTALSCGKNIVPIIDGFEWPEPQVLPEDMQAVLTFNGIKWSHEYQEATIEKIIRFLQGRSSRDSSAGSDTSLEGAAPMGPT
# Sequence of 6-phosphogluconate dehydrogenase, decarboxylating (Homo sapiens) (P52209 whole entry, looked up): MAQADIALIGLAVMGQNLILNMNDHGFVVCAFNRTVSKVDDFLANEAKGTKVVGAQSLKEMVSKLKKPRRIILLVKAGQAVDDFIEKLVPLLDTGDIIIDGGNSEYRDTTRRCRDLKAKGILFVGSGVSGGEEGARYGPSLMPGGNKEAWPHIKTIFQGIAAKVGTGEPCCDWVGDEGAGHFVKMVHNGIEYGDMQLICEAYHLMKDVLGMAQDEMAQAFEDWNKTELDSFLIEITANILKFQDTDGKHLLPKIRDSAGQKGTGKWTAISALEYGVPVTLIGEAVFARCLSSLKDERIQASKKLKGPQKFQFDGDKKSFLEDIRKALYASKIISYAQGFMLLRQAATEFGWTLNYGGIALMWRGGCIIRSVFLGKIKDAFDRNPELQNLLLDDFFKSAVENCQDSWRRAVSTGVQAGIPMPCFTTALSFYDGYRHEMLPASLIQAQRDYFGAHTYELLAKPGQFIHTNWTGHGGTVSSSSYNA
smiles,measurement,setting,value
COc1ccc(OC)c(C(O)C(C)N)c1 (configuration not stated),nuclear beta-catenin stimulation,[1]; at 10 µM,-1.8% (inactive)
same,nuclear beta-catenin stimulation,"[1]; stimulation, at 2 µM",-1.1%
same,insulin secretion stimulation,[2],-0.1% (inactive)
same,viability decrease,[3],4% (inactive)
same,tube area decrease,[4],-6.6% (inactive)
same,GLP1 secretion stimulation,[5],-3.9% (inactive)
same,inhibition of viability,[6],-3% (inactive)
same,viability decrease (inhibition),[7],-2.5% (inactive)
same,viability decrease (inhibition),[8],-4.2% (inactive)
same,inhibition,[9],11.8% (inactive)
same,red/green cell ratio (normalised),[10],0.84 (inactive)
same,normalised cell number,[10]; [21],1.33
same,normalised cell number,[10]; [22],1.11
same,activity remaining,[11],103% (inactive)
same,fold change,[12]; stronger effect = lower value,1.09 (inactive) and 0.79 (inactive) and 0.922 (inactive)
same,fold change,[12]; [23],1.23 and 1.51 and 0.904
same,cell count,[12]; [24],11000 and 8690 and 11600
same,cell count,[12]; [25],10000 and 11000 and 12600
same,z-score,[13]; [26],0.379 (inactive)
same,z-score,[13]; [27],0.108
same,remaining NAD,[14],10 nM (inactive)
same,luciferase signal,[15],104 AU (inactive)
same,z-score,[16],0.13 (inactive)
CN(C)[C@@H]1C(=O)C(C(N)=O)=C(O)[C@@]2(O)C(=O)C3=C(O)c4c(O)cccc4[C@@](C)(O)[C@H]3[C@H](O)[C@@H]12,score,[17],0.9
same,cytochrome c release ratio,[18],0.99
same,inhibition of aggregation,[19],39.4%
same,nuclear beta-catenin stimulation,[1]; at 10 µM,-2.3% (inactive)
same,nuclear beta-catenin stimulation,"[1]; stimulation, at 2 µM",0.1%
same,insulin secretion stimulation,[2],1.4% (inactive)
same,viability decrease,[3],38.4% (inactive)
same,tube area decrease,[4],11.7% (inactive)
same,GLP1 secretion stimulation,[5],-2.9% (inactive)
same,inhibition of viability,[6],31.6% (inactive)
same,viability decrease (inhibition),[7],62.8% (active)
same,viability decrease (inhibition),[8],14.3% (inactive)
same,inhibition,[9],-7.39% (inactive)
same,red/green cell ratio (normalised),[10],0.97 (inactive)
same,normalised cell number,[10]; [21],1.02
same,normalised cell number,[10]; [22],0.99
same,activity remaining,[11],109% (inactive)
same,fold change,[12]; stronger effect = lower value,0.977 (inactive) and 0.919 (inactive) and 0.901 (inactive)
same,fold change,[12]; [23],0.839 and 0.936 and 1.89
same,cell count,[12]; [24],8720 and 8430 and 10800
same,cell count,[12]; [25],8930 and 9170 and 12000
same,z-score,[13]; [26],-3.76 (inactive)
same,z-score,[13]; [27],-2.32
same,remaining NAD,[14],10 nM (inactive)
same,luciferase signal,[15],92 AU (inactive)
same,z-score,[16],-1.4 (inactive)
CCCC1CCCCN1 (configuration not stated),nuclear beta-catenin stimulation,[1]; at 10 µM,0.5% (inactive)
same,nuclear beta-catenin stimulation,"[1]; stimulation, at 2 µM",0.1%
same,insulin secretion stimulation,[2],-0.9% (inactive)
same,viability decrease,[3],-0.7% (inactive)
same,tube area decrease,[4],2.4% (inactive)
same,GLP1 secretion stimulation,[5],0% (inactive)
same,inhibition of viability,[6],-0.2% (inactive)
same,viability decrease (inhibition),[7],8% (inactive)
same,viability decrease (inhibition),[8],-1.85% (inactive)
same,inhibition,[9],18.6% (inactive)
CC(CCc1ccccc1)NC(C)C(O)c1ccc(O)cc1 (configuration not stated),score,[17],1.53
same,cytochrome c release ratio,[18],0.84
same,inhibition of aggregation,[19],63.6%
same,parasite load remaining,[20],75.2% (inactive) and 69.3% (inactive)
same,viability,[20],72.4% and 90.8%
same,nuclear beta-catenin stimulation,[1]; at 10 µM,-0.2% (inactive)
same,nuclear beta-catenin stimulation,"[1]; stimulation, at 2 µM",-0.9%
same,insulin secretion stimulation,[2],43.4% (active)
same,viability decrease,[3],-3.7% (inactive)
same,tube area decrease,[4],16.8% (inactive)
same,GLP1 secretion stimulation,[5],-0.5% (inactive)
same,inhibition of viability,[6],16.9% (inactive)
same,viability decrease (inhibition),[7],24.3% (inactive)
same,viability decrease (inhibition),[8],-7.8% (inactive)
same,inhibition,[9],14.2% (inactive)
same,red/green cell ratio (normalised),[10],1.03 (inactive)
same,normalised cell number,[10]; [21],1.2
same,normalised cell number,[10]; [22],1.24
same,activity remaining,[11],82.9% (inactive)
same,fold change,[12]; stronger effect = lower value,1.06 (inactive) and 0.798 (inactive)
same,fold change,[12]; [23],0.901 and 0.92
same,cell count,[12]; [24],10600 and 10000
same,cell count,[12]; [25],10000 and 12600
same,z-score,[13]; [26],0.615 (inactive)
same,z-score,[13]; [27],-0.62
same,remaining NAD,[14],10 nM (inactive)
same,luciferase signal,[15],40 AU (inactive)
same,z-score,[16],-0.555 (inactive)
